108 sequences from PubChem BioAssay AID1508600 (Functional Genomics Laboratory (NCATS/FGL), 2020) can be followed below.

The campaign covered roughly 53,000 sequences. About 3,700 (7%) were called active. This excerpt belongs to a sample that is enriched for actives. Unmarked numbers belong to inactive results.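 How the source made its calls: active means gene knockdowns whose robust z-score for IL-1 alpha signal is at least 2 or at most -2, so actives lie on both sides; inactive means the rest.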

The nature of the assay: Components of the Cytosolic LPS Sensing Pathway: Gene Identification via Genome-wide siRNA Screen.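 Further: robust z of the log signal after scaling to non-targeting control siRNA wells of the plate.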 The following applies: RAW264.7 macrophages, IL-1a HTRF, actives lie on both sides, screened at 100 nM (by protocol), cells primed 5 h with Pam3CSK4 first. The method in brief: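 Mouse macrophage line RAW264.7 is transfected with siRNA (100 nM final), grown 48h, primed with TLR ligand Pam3CSK4 5 h and given intracellular LipidA 24 h. IL-1a in supernatant is read by HTRF and viability by luminescence.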
A general note: TR-FRET usually uses a lanthanide donor and a delayed reading to cut background.
Turning to GGAGAUCUCAGAGAGUGAGTT against Atn1, the z-score is -2.52 (active). Turning to GUUUGAGUCUGGAGACGUGTT against Commd4, the z-score is 0.917. GGACAACACCCUGAUGAUATT against Vmn1r208: the z-score is -1.07.

As to GCUACGAGCAGUUUUUAUUTT against Ptgs1, the z-score was 0.885. As to CCUUUUUUAUAUCCACUCATT against Bahcc1, the z-score was 1.22.

Turning to GGUCAUUUUGGGAUAUCAGTT against Lman1, the z-score is -1.19. With GGAAGUUUUUGAGAAUGGGTT against Ppp3cc, the z-score was -0.38. Turning to GGAUGGAGCUACUGAAAUUTT against Dera, the z-score is 0.39. Turning to GGGCAGUCCGUUUCUUAACTT against Kptn, the z-score was 0.815. Regarding GGGUGUCAUCCUUAUCCUGTT against Olfr655, the z-score was -0.0528.

As for GGAUCUAUAUCCAGUAGAGTT against Mief2, the z-score was 3.38 (active). For the sequence GCCACUUUAGUAUGGAAUGTT against Nxt1, the z-score is 0.822. As for GGUUGAUGAUAGCUCUGAATT against Opn1mw, the z-score was -0.22.

Regarding GGUCAUCAGAAGAAUCAAGTT against Arr3, the z-score was 2.13 (active). With GGUUAGCUUCUUAAAACCATT against Adcy10, the z-score was -0.605. CGUGGUCUCGGACACUUUCTT against Hcn2: the z-score was -0.096.

On to GUCCUUCUCAUCAUGGGACTT against Sec61g, for which the z-score was -0.248. Take GCCUACUCCCAAGAGGAAATT against Gprc5a: the z-score is 2.32 (active). As to GCAAGAGACCUUGUUAUAGTT against Cttnbp2nl, the z-score was -0.426. Under GGGAACUUUAGCUUAAAUUTT against Lypd6 stands 0.135. CGGAUUCAUCAGUUUGGUATT against Cdc7: the z-score was 0.274. Regarding CCAUUAGCAAUGUGCUUCUTT against Unc13a, the z-score is 0.268. Consider GGAGUGUUUUACCUCUUUCTT against Nudt13, for which the z-score is 0.911. UCUCCUUCCUAACUUCAACTT against Tmem252: the z-score was 0.747.

Take GGCUAUGCACUACUCAUUGTT against Galk1: the z-score is -0.607.

Take GCUCUACCUCAGAUAAAGGTT against Banf2: the z-score is -2.45 (active). CGGUGGCAAAAUGAGAAGUTT against Cd79a: the z-score is -0.142. Under GCGCGUGACAAGGAGGAUUTT against Ska3 stands 1.03. As for CGAUUAGUCUCUCAUUAUUTT against Ipo11, the z-score is -1.12. Consider GGCUGAACUGAUCCUGUACTT against Kcnh3, for which the z-score is -2.22 (active). GGGCGUGAAUUCAGAGAUUTT against Pcdhgb5: the z-score was -0.00376. Regarding GGGAUAUCUAAUCAAAACCTT against St8sia5, the z-score was -0.131. Under GGUCAUGGGACAGCAAAUGTT against Tmco6 stands -1.67. Regarding GCAAAAUUAUCAGUGAGGATT against Nt5c3b, the z-score is -2.54 (active).

Regarding CGUGUUCAGCGUAGAAACUTT against Ttll1, the z-score is 0.283.

As for CGGUAUGAGUAGGAUCUCCTT against Cd83, the z-score is -0.577. To GACAGUGCACGAUCUGAUUTT against Pfn3 belongs 0.274; to CGAGCACACUUUUGAAGAATT against Gm5089, 1.33; to GGGUCAGAUUUUCAAUGUCTT against Bmpr1b, 0.8. GCAAAUUCCAGUGAAAGCCTT against Papola: the z-score was 1.12. Under GGUGUUAGCGAAAUGCUCATT against Prl7b1 stands -0.875; under GGAUGUGGAAUCAUGCUAUTT against Tnpo3, 2.41 (active). Under GGUUGGACUGACUAUCCAUTT against Olfr984 stands 1.02; under GCUCAAGGACUUACGCAACTT against Zfp668, -1.61. Under GGAUUUUACAGUUUUUGGATT against Pccb stands 1.01.

As for GCAAAUGUAUUAUGUCCUUTT against Gm5478, the z-score was 0.0907. GUGUAUGCGCUGAUCCUAUTT against 1700020N01Rik: the z-score was 0.181. To CCAUUGUUUGACUCAAAACTT against Gjc3 belongs 0.62. With GGGAUUUUUGAAACUGAAGTT against Glod4, the z-score was -2.78 (active). For the sequence GGCUUGAUGGGCUUUUUGCTT against Ndufb8, the z-score is 0.285. Turning to GGAAAGAAAGACUAGUAAATT against Cpne1, the z-score is 0.815. Consider CCUUGUAAGUGAGAUCCGATT against Olfr118, for which the z-score was 1.38. GGUGCGUCCUGAAAUCAUCTT against Txndc12: the z-score is -2.52 (active). For GCCAGAUCCCUGGAAUGUATT against Ece2, the z-score is -0.632. Turning to GUACACUCAAUCACUCUUGTT against Rexo5, the z-score is 0.966. Consider GGAUAACCGCCAAUAAAAATT against Msantd3, for which the z-score was 0.255. Under GGGAGAUAUCUUCUCAGUATT against Psmb11 stands 1.5; under AAUCUUUUCGUGAAGGCACTT against Zfp948, 0.84. With GGGUCCAAUAAACAUGUCUTT against B3galt4, the z-score was 0.234.

On to GUGUGGACAACUCCUGAGUTT against 9630041A04Rik, for which the z-score was -1.14. Regarding GCCAGCUACCGAGUCUAUUTT against Tkt, the z-score is 2.8 (active). Take GCCUGUCCUGUGAUGACAUTT against Olfr406: the z-score is -1.96. To GGAUAACAGUAAAUGGCUUTT against Zkscan8 belongs 0.152. To “CCUUGUUAGAGCAUUACAATT against Rprd1a” belongs 1.34.

As to GGCAUGUUCCUCAUAUGCCTT against Lrit1, the z-score was -2.01 (active). GGUUGUUUCACCAAUAGUUTT against Idi1: the z-score was -0.454. Under CGGCGUAUGAGGAUUGGUUTT against Atp8b1 stands -0.739; under GGGACUUCCUUAUUGGAACTT against A830019P07Rik, 1.23; under GGAGAUGAGCUGUAUGUGATT against Nudt19, 0.862. Consider GGUAACAACUUUUAAGCCUTT against Prps2, for which the z-score was -0.318. Regarding CCAUCUCUCCAAAGGGCUGTT against Olfr32, the z-score was 0.056.

Take GCUCGAUUCAGAAAUCUACTT against Sgce: the z-score was -0.735. With GCUCUGACCAUCCUUAGCUTT against Olfr938, the z-score was -2.62 (active). Under GGAGCUGCUUUCAAAGCUGTT against Ccdc136 stands -0.831; under CCUUCUAGAGUACAUCAUATT against Prl7d1, 0.298; under GCUUCCUAGAUCAUGACUGTT against Ube2g2, -0.318. On to GGAAGACACUCCUCUGCUCTT against Oca2, for which the z-score is 1.63. As to GGUUUAUGCAAUGAAGCUUTT against Rock2, the z-score was -0.0928. To GGACAAUUAACGAUCCCACTT against Pdxp belongs -2.58 (active); to CCAUGAGUUCAGAUGAUGATT against Ints10, -1.11.

For CCUUGUUUUUCACAAAUCATT against Usp7, the z-score is -0.182. In the case of GCCAUUCUCCAACAAUCGATT against Evc, the z-score was -1.69.

As to GGGAGCGGAGCAAACAUAATT against Olfr1370, the z-score is 0.675. GGCUUAAGUUAGGCAAACUTT against Crtc3: the z-score is -0.0675. To GGAUCUGUGAGAAUCAUAGTT against Rabgap1l belongs -2.24 (active); to CCUCCAGGAUUAUCGUGAUTT against Dnajc6, -1.22; to CCUGUACAUUGUGUAAUGUTT against Pcdh8, 0.0925.

In the case of GGGUCAUCCACUUUGUCAGTT against Fam177a, the z-score is -0.584. In the case of GGAUAUGUCGGAAAAAGCCTT against Cfh, the z-score was 0.271. As for GGUGCAUUAUCUUGGUUCGTT against Hmga2, the z-score is -2.46 (active). Regarding GGAAAUUACCUUGAUGAUGTT against Anxa4, the z-score is -1.59. Consider CCCAUCAAAAGAAUCCACATT against Snrnp70, for which the z-score is -2.51 (active). Under CCACAGACAGUUAUUACUGTT against Adgre1 stands -1; under GCAUAAGGAUAUAGCAUUATT against Ctla4, -0.72; under GGAAAACUUGAGGCGGAUCTT against Enkd1, 2.63 (active). With GGUGCUCAGCAUGUUUGCUTT against Avpr1b, the z-score was -1.06. To GGGUCUUAUCUCGAUGAGGTT against Flt3l belongs -0.199; to CCCUAACUCUGUUAAUGCATT against Casp14, -0.627; to GGAAGAUGUCCAAACCCGCTT against Tspan4, 0.671. For the sequence GGAGUGGACUCACGUCUAATT against Med23, the z-score is 0.717. Take CGGAUAUGAGAUGAGAAUGTT against Morn4: the z-score is -2.4 (active).

With GCCUCCUAGUAUUUACAUGTT against Ube2j2, the z-score was 0.8. Consider GCAAGUGAAAUCCAAACAGTT against Nabp1, for which the z-score is -1.54.

For GGAAGAGGAAAUCACCACATT against Clec11a, the z-score was -2.16 (active). On to GGGCUUUGCUGUCUAUGCATT against Dmwd, for which the z-score is -0.617. Take “GGAAAUACCCACCUUAUACTT against Efhc2”: the z-score was 2.51 (active). Turning to CCACGAGAAGUGGAUAUUATT against Plcxd3, the z-score was -1.1. With GGAAACAAAGUCAAUGUGGTT against Cnn1, the z-score is -0.522.
